Test results from PubChem BioAssay AID1159580 (chemical genetic matrix, 2015).
Hit rate of the full screen: of about 5,500 compounds, about 2,000 (36%) were called active. Inconclusive results (about 18%) are left out. No stated cut-off is given here; in the data, active means normalized growth mostly below about 0.91 (no sharp cut-off); inconclusive means no clear call, values can overlap the other calls; inactive means mostly above about 0.92. This is one part of the list.

Experiment: chemical genetic growth profiling, strain panel (AID 1159580);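 further: tested at 20 µM; growth read once vehicle control cultures reached saturation at 30 °C; 1 = growth at the plate median or of vehicle wells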
Settings: S. cerevisiae deletion strains, growth OD
[1] = locus YAR019C, strain CDC15, stronger effect = lower value
[2] = locus YBL105C, strain PKC1, stronger effect = lower value
[3] = locus YBR135W, strain CKS1, stronger effect = lower value
[4] = locus YBR136W, strain MEC1, stronger effect = lower value
[5] = locus YBR160W, strain CDC28, stronger effect = lower value
[6] = locus YDL017W, strain CDC7, stronger effect = lower value
[7] = locus YDL028C, strain MPS1, stronger effect = lower value
[8] = locus YDL101C, strain DUN1, stronger effect = lower value
[9] = locus YDL108W, strain KIN28, stronger effect = lower value
[10] = locus YDL132W, strain cdc53, stronger effect = lower value
[11] = locus YDL214C, strain PRR2, stronger effect = lower value
[12] = locus YDR052C, strain DBF4, stronger effect = lower value
[13] = locus YDR054C, strain cdc34, stronger effect = lower value
[14] = locus YDR226W, strain ADK1, stronger effect = lower value
[15] = locus YDR477W, strain SNF1, stronger effect = lower value
[16] = locus YER123W, strain YCK3, stronger effect = lower value
[17] = locus YER133W, strain GLC7, stronger effect = lower value
[18] = locus YFL009W, strain cdc4, stronger effect = lower value
[19] = locus YFL029C, strain CAK1, stronger effect = lower value
[20] = locus YFR003C, strain YPI1, stronger effect = lower value
[21] = locus YFR019W, strain FAB1, stronger effect = lower value
[22] = locus YFR028C, strain CDC14, stronger effect = lower value
[23] = locus YGR040W, strain KSS1, stronger effect = lower value
[24] = locus YGR052W, strain FMP48, stronger effect = lower value
[25] = locus YGR092W, strain DBF2, stronger effect = lower value
[26] = locus YHR030C, strain SLT2, stronger effect = lower value
[27] = locus YHR079C, strain IRE1, stronger effect = lower value
[28] = locus YHR082C, strain KSP1, stronger effect = lower value
[29] = locus YHR205W, strain SCH9, stronger effect = lower value
[30] = locus YIL147C, strain SLN1, stronger effect = lower value
[31] = locus YJL095W, strain BCK1, stronger effect = lower value
[32] = locus YJL128C, strain PBS2, stronger effect = lower value
[33] = locus YJL157C, strain FAR1, stronger effect = lower value
[34] = locus YJR016C, strain ILV3, stronger effect = lower value
[35] = locus YJR066W, strain TOR1 (second series), stronger effect = lower value
[36] = locus YJR066W, strain TOR1, stronger effect = lower value
[37] = locus YKL048C, strain ELM1, stronger effect = lower value
[38] = locus YKL067W, strain YNK1, stronger effect = lower value
[39] = locus YKL101W, strain HSL1, stronger effect = lower value
[40] = locus YKL193C, strain SDS22, stronger effect = lower value
[41] = locus YKL203C, strain TOR2, stronger effect = lower value
[42] = locus YLR113W, strain HOG1, stronger effect = lower value
[43] = locus YLR133W, strain CKI1, stronger effect = lower value
[44] = locus YLR403W, strain SFP1, stronger effect = lower value
[45] = locus YML070W, strain DAK1, stronger effect = lower value
[46] = locus YMR001C, strain CDC5, stronger effect = lower value
[47] = locus YMR205C, strain PFK2 (second series), stronger effect = lower value
[48] = locus YMR277W, strain FCP1, stronger effect = lower value
[49] = locus YNL006W, strain LST8, stronger effect = lower value
[50] = locus YNL020C, strain ARK1, stronger effect = lower value
[51] = locus YNL161W, strain CBK1, stronger effect = lower value
[52] = locus YNL183C, strain NPR1, stronger effect = lower value
[53] = locus YNL207W, strain RIO2, stronger effect = lower value
[54] = locus YNL222W, strain SSU72, stronger effect = lower value
[55] = locus YNL307C, strain MCK1 (second series), stronger effect = lower value
[56] = locus YOL078W, strain AVO1, stronger effect = lower value
[57] = locus YOL136C, strain PFK27, stronger effect = lower value
[58] = locus YOR061W, strain CKA2, stronger effect = lower value
[59] = locus YOR119C, strain RIO1, stronger effect = lower value
[60] = locus YOR231W, strain MKK1, stronger effect = lower value
[61] = locus YOR329C, strain SCD5, stronger effect = lower value
[62] = locus YPL031C, strain PHO85, stronger effect = lower value
[63] = locus YPL153C, strain RAD53, stronger effect = lower value
[64] = locus YPL204W, strain HRR25, stronger effect = lower value
[65] = locus YPL209C, strain IPL1, stronger effect = lower value
[66] = locus YPL256C, strain CLN2, stronger effect = lower value
[67] = locus YPR025C, strain CCL1, stronger effect = lower value
[68] = locus YPR106W, strain ISR1, stronger effect = lower value
[69] = locus YPR111W, strain DBF20, stronger effect = lower value
[70] = strain NNK1, stronger effect = lower value
[71] = strain TSCII, stronger effect = lower value

Measured: normalized growth

FC(F)(F)c1cccc(NC(=S)Nc2ccccc2)c1
inactive: [1] 0.983 | [2] 0.98 | [3] 0.975 | [4] 0.979 | [5] 0.981 | [6] 0.987 | [7] 0.98 | [8] 0.989 | [9] 0.978 | [10] 0.966 | [11] 0.949 | [12] 0.996 | [13] 0.982 | [14] 0.98 | [15] 0.954 | [16] 0.96 | [17] 0.958 | [18] 0.973 | [19] 0.983 | [20] 0.982 | [21] 0.962 | [22] 0.967 | [23] 0.941 | [24] 0.974 | [25] 0.883 | [26] 1 | [27] 1.04 | [28] 1 | [29] 0.951 | [30] 0.977 | [31] 0.882 | [32] 0.959 | [33] 0.941 | [34] 0.968 | [35] 0.897 | [36] 0.989 | [37] 1 | [38] 0.961 | [39] 0.955 | [40] 0.973 | [41] 0.995 | [42] 0.962 | [43] 0.947 | [44] 0.899 | [45] 0.966 | [46] 0.98 | [47] 0.991 | [48] 0.97 | [49] 0.985 | [50] 0.974 | [51] 0.981 | [52] 1 | [53] 0.967 | [54] 0.981 | [55] 0.896 | [56] 0.967 | [57] 0.95 | [58] 0.952 | [59] 1.02 | [60] 0.95 | [61] 0.989 | [62] 0.952 | [63] 0.954 | [64] 0.934 | [65] 0.978 | [66] 1.1 | [67] 0.982 | [68] 0.987 | [69] 0.969 | [70] 0.982 | [71] 0.975

O=C(NC(=S)Nc1cccc(C(F)(F)F)c1)c1ccc2nonc2c1
active: [26] 0.774 | [42] 0.713 | [66] 0.831
inactive: [1] 0.956 | [2] 0.968 | [3] 0.93 | [4] 0.952 | [5] 0.96 | [6] 0.96 | [7] 0.952 | [8] 0.957 | [9] 0.957 | [10] 0.967 | [11] 0.973 | [12] 0.978 | [13] 0.94 | [14] 0.957 | [15] 0.896 | [16] 0.971 | [17] 0.95 | [18] 0.944 | [19] 0.961 | [20] 0.96 | [21] 1 | [22] 0.944 | [23] 0.907 | [24] 1.04 | [25] 0.989 | [27] 0.949 | [28] 0.912 | [29] 0.907 | [30] 0.952 | [31] 0.778 | [32] 0.978 | [33] 0.974 | [34] 0.93 | [35] 0.938 | [36] 0.838 | [37] 0.968 | [38] 0.979 | [39] 0.956 | [40] 0.953 | [41] 0.972 | [43] 0.966 | [44] 0.968 | [45] 0.953 | [46] 0.957 | [47] 0.959 | [48] 0.953 | [49] 0.961 | [50] 0.962 | [51] 0.954 | [52] 0.852 | [53] 0.962 | [54] 0.947 | [55] 0.974 | [56] 0.953 | [57] 0.991 | [58] 0.967 | [59] 1.02 | [60] 0.863 | [61] 0.969 | [62] 0.912 | [63] 0.905 | [64] 0.936 | [65] 0.945 | [67] 0.951 | [68] 0.973 | [69] 0.936 | [70] 0.954 | [71] 0.939
